Results as given in PubChem BioAssay (NCATS).
Values joined by “and” are separate entries in the source; they are usually repeats but may differ in a detail not shown here. Equal values may be shown once. Results filed as inconclusive are left out. Some compounds were tested as several samples or in several runs, with calls that do not always agree. Active and inactive are the calls of the source. Unless noted, the rule behind the calls is not given here.

What was measured:
[1] = qHTS profiling for inhibitors of Plasmodium falciparum (HB3) proliferation (AID 743324; active = well fitted curve in the direction sought with a large enough effect; an effect the other way counts as inactive or inconclusive;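 note: 100% = DMSO vehicle wells and 0% = artemisinin-treated control wells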); settings: Plasmodium falciparum HB3 blood-stage proliferation; at 28.7 µM (top of the series) unless noted
Outline: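 P. falciparum HB3 grown in erythrocytes (0.3% parasitemia, 2.5% hematocrit final) with compound for 72 h at 37 C, 5% CO2. Parasite DNA detected by SYBR Green after saponin/triton lysis overnight; normalized to 0.29 uM artemisinin and DMSO.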

[2] = qHTS profiling of the MIPE4 collection as inhibitors of Plasmodium falciparum (3D7) proliferation (AID 743344);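 note: scaled between DMSO vehicle wells and 0.29 µM artemisinin as full inhibition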; settings: P. falciparum 3D7 in erythrocytes, SYBR Green DNA fluorescence, 72 h; at 28.5 µM (top of the series) unless noted
Outline: (§1)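 Erythrocytes infected with P. falciparum (0.3% parasitemia, 2.5% hematocrit) incubated with compounds 72 h at 37 C, 5% CO2. Lysis with saponin/Triton buffer containing SYBR Green I, overnight at room temperature in the dark; DNA fluorescence (485/535 nm) normalised to 0.29 uM artemisinin and DMSO.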

[3] = qHTS profiling of the MIPE4 collection as inhibitors of Plasmodium falciparum (DD2) proliferation (AID 743345); settings: P. falciparum Dd2 in erythrocytes, SYBR Green DNA, 72 h; at 28.5 µM (top of the series) unless noted
Outline: as §1

[4] = qHTS profiling of the MIPE4 collection as inhibitors of Plasmodium falciparum (DD2) proliferation (Rep 2) (AID 743346); settings: P. falciparum Dd2 in erythrocytes, SYBR Green DNA, 72 h; at 28.5 µM (top of the series) unless noted
Outline: as §1

[5] = qHTS profiling of the MIPE4 collection as inhibitors of Plasmodium falciparum (HB3) proliferation (AID 743347);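 note: plate controls were DMSO vehicle wells for no effect and artemisinin wells for full effect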; settings: P. falciparum HB3 in erythrocytes, SYBR Green DNA, 72 h; at 28.5 µM (top of the series) unless noted
Outline: as §1

[6] = High-throughput drug toxicity screening in the BPDCN cell line Gen2.2 (AID 1224824); settings: Gen2.2 BPDCN cells; at 45.8 µM (top of the series) unless noted;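 note: cells exposed to compounds for 48 h before reading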
Outline: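 Gen2.2 cells (500/well) in phenol red-free RPMI with 10% FBS were exposed to compounds for 48 h at 37 °C, 5% CO2. Viability was read by CellTiter-Glo luminescence and normalized to DMSO (100%) and 9.2 uM bortezomib (0%).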

[7] = High-throughput drug toxicity screening in the BPDCN cell line Cal-1 (AID 1224825); settings: Cal-1 BPDCN cell viability, qHTS; at 45.8 µM (top of the series) unless noted
Outline: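 Cal-1 cells, 500 per well in phenol-red-free RPMI with 10% FBS, exposed to compounds for 48 hours at 37C, 5% CO2. Viability read by CellTiter-Glo luminescence; percent activity normalized to DMSO (100%) and 9.2 uM bortezomib final (0%).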

[8] = qHTS assay for measurement of the activity of small molecule inhibitors on Zika virus induced Caspase-3 activity in human iPSC derived neural progenitor cells (hNPCs) (AID 1224857; active = well fitted curve in the direction sought with a large enough effect; an effect the other way counts as inactive or inconclusive; note: nearly all actives have a fitted effect of over 65% in size; note: potency is the fitted concentration of half-maximal effect)
Outline: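 After overnight (16–20 h) culture at 350 cells/well, hNPCs get compound, then ZIKV 2 FFU/cell one hour later. Six hours on, Caspase-Glo 3/7 is added and luminescence measured.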

Structure (SMILES)	remaining proliferation (% of control), lower = more inhibition [1] [%]	parasite growth, % of DMSO control [2]	parasite growth remaining, % of DMSO control (lower = more inhibition) [3]	parasite growth, % of control (lower = inhibition) [4]	growth, % of control [5]	cell viability, % of control (lower = more cytotoxic) [6]	viability (% of control) [7]	Potency [8]
Cn1cnc2c(F)c(Nc3ccc(Br)cc3Cl)c(C(=O)NOCCO)cc21	94.6	58.2%	95.9%	57.1%	97.3%	4.9%	23.1%	inactive
C[C@H](NC(=O)Cc1cc(F)cc(F)c1)C(=O)N[C@@H]1C(=O)N(C)c2ccccc2-c2ccccc21	6.09	10.3%	12.1%	12.3%	3.07%	176%	43.1%	inactive
NC(=O)c1ccc(-c2nc(-c3ccc4c(c3)OCCO4)c(-c3ccccn3)[nH]2)cc1	13.2	25.9%	18.9%	18.6%		607%	102%	inactive
COc1c(Cl)cc2c([nH]c3cnccc32)c1NC(=O)c1cccnc1C	86.1	19.9%	72.7%	25.5%	4.33%	41.9%	77.1%	inactive
NC(=O)c1ccc(I)c([N+](=O)[O-])c1	77.5	71.2%	97.1%	90.7%		44.8%	40.1%	inactive
N#Cc1ccc(C(c2ccc(C#N)cc2)n2cncn2)cc1	95.8	89.2%	93.7%	123%		33%	70.2%	inactive
CCCS(=O)(=O)Nc1ccc(F)c(C(=O)c2c[nH]c3ncc(Cl)cc23)c1F	55.7	51.6%	77.2%	80.8%	71.8%	113%	17.1%	inactive
COc1ccc(-c2ccc3c(N4CCOC[C@H]4C)nc(N4CCOC[C@H]4C)nc3n2)cc1CO	10.7	6.01%	9.32%			11.3%	22%	inactive
O=C(Nc1ccc(F)c(C(F)(F)F)c1)Nc1nnc(-c2ccncc2)s1	67.6	19.3%	14.4%	25.2%	4.4%	131%	101%	inactive
Nc1nc2[nH]cc(CCc3ccc(C(=O)N[C@@H](CCC(=O)O)C(=O)O)cc3)c2c(=O)[nH]1	4.66	55.6%	48.3%	26.3%		115%	37.4%	inactive
CCCCCCCc1ccc(CCc2cccc(O)c2C(=O)O)cc1	58.6	68.8%	99.9%	66.9%	81.6%	161%	66.1%	inactive
Nc1ncnc2nc(-c3ccc(N4CCOCC4)nc3)cc(-c3cccc(Br)c3)c12						76%	55.4%	inactive
Cc1csc(NC(=O)c2sc3nc4c(c(C(F)(F)F)c3c2N)CCC4)n1	87.9	44.6%	90.9%	62.4%	78.3%	36.4%	93.3%	23.5 µM (active)
NC(N)=NC(=O)c1nc(Cl)c(N)nc1N						12.8%	23.5%	inactive
C[C@]1(c2nc3c(C(N)=O)cccc3[nH]2)CCCN1	94	88.7%	94.9%			50.9%	88%	inactive
CC(C)(C)OC(=O)CN(Cc1ccc(Cl)cc1)Cc1ccc([N+](=O)[O-])s1	-1.32	99.5%	19.7%	26.7%		18.4%	30.5%	10.5 µM (active)
CCc1cncnc1N1CCN(Cc2nc3ccc(C(F)(F)F)cc3[nH]2)CC1	14	19.6%	33%	27.9%		130%	91.1%	inactive
CCCc1nn(C)c2c(=O)[nH]c(-c3cc(S(=O)(=O)N4CCN(C)CC4)ccc3OCC)nc12	61.6	21.3%	17.2%	51.4%		91.7%	81.8%	inactive
O=NN(CCCl)C(=O)NCCCl						114%	103%	inactive
COc1ccc(-c2c(-c3ccc(O)cc3O)n[nH]c2C)cc1	0.491	47% [at 57.5 µM]	61.8% [at 57.5 µM]	45.5% [at 57.5 µM]	106% [at 57.5 µM]	96.4% [at 92.2 µM]	61.9% [at 92.2 µM]	inactive
O=C(O)CCc1ccc(NCc2cccc(Oc3ccccc3)c2)cc1	98.6	93.6%	87.8%	210%	76.8%	132%	108%	inactive
CC[C@H](Nc1ncnc2nc[nH]c12)c1nc2cccc(F)c2c(=O)n1-c1ccccc1						4.94%	18.8%	inactive
C[C@@H]1CN(Cc2ccc(F)cc2)[C@@H](C)CN1C(=O)c1cc2c(C(=O)C(=O)N(C)C)cn(C)c2cc1Cl	52.3	49.5%	83.2%	48.6%	47.5%	160%	70.3%	inactive
Cc1cc2c(F)c(Oc3ncnn4cc(OC[C@@H](C)O)c(C)c34)ccc2[nH]1	75.1	46.6%	93.1%	54.4%		249%	71.2%	inactive
CC1(C)SCCN(S(=O)(=O)c2ccc(OCC#CCO)cc2)[C@@H]1C(=O)NO	81.4	65.2%	66%	70%	112%	80%	102%	inactive

Structure (SMILES)	remaining proliferation (% of control), lower = more inhibition [1] [%]	parasite growth, % of DMSO control [2]	parasite growth remaining, % of DMSO control (lower = more inhibition) [3]	parasite growth, % of control (lower = inhibition) [4]	growth, % of control [5]	cell viability, % of control (lower = more cytotoxic) [6]	viability (% of control) [7]	Potency [8]
NC(=O)C1CCCc2c1[nH]c1ccc(Cl)cc21 (stereo unspecified)	95	92%	112%	145%	106%	67%	67.2%	inactive
Nc1nccc(-c2ccc3noc(-c4ccc(Cl)cc4)c3c2)n1	81.1	85.1%	92.5%		33.5%	68.4%	46.9%	inactive
CC(C)C[C@H](NC(=O)[C@@H](O)[C@H](N)Cc1ccccc1)C(=O)O	5.96	7.87%	10.1%	16%	6.17%	103%	38.3%	inactive
Cc1[nH]c(=O)c(C#N)cc1-c1ccc2nccn2c1		50.3%	93.1%	113%		220%	95.5%	inactive and 7.43 µM (active)
NS(=O)(=O)c1cc2c(cc1Cl)NC=NS2(=O)=O		88.5%	91.5%	125%	105%	71.6%	26.7%	inactive
CNC[C@H](O)c1cccc(O)c1		102%	98.1%	94.6%	92.6%	196%	133%	inactive
O=C(C=Cc1ccc(/C=C/C(=O)Nc2ccc(C3=NCCN3)cc2)cc1)Nc1ccc(C2=NCCN2)cc1	10.9	25.9%	39%	40.5%	54.9%	203%	104%	inactive
NNCCc1ccccc1		88.8%	24.6%	79.6%	96.6%	133%	10.4%	inactive and 26.4 µM (active)
CC(C)NCC(O)COc1ccc(COCCOC(C)C)cc1 (stereo unspecified)		78.7%	102%	98%	102%	123%	113%	inactive
CCCc1nc2c(C)cc(-c3nc4ccccc4n3C)cc2n1Cc1ccc(-c2ccccc2C(=O)O)cc1	66.6	6.42%	16.2%		7.75%	126%	103%	inactive
COc1ccc(-c2oc3cc(OC)ccc3c2C(=O)c2ccc(C#N)cc2)cc1	23.4	23.1%	81.9%	14.8%	16.7%	84.5%	19.6%	inactive
NCCCC(N)(C(=O)O)C(F)F (stereo unspecified)		98%	95.9%	157%	107%	77.2%	47.4%	inactive
NC[C@H](O)c1ccc(O)c(O)c1		71.5%	97.8%	78.3%	82.4%	132%	96.3%	inactive
Cc1[nH]c(=O)c(C#N)cc1-c1ccncc1		15.2%	14.6%	36.4%	9.94%	244%	23%	inactive
CNC(=O)c1ccc(N2C(=S)N(c3ccc(C#N)c(C(F)(F)F)c3)C(=O)C2(C)C)cc1F	62.8	53.9%	86.3%		41.9%	185%	112%	inactive
CCc1ccc(CCOc2ccc(CC3SC(=O)NC3=O)cc2)nc1 (stereo unspecified)	66.4	89.3%	90.1%		63.3%	142%	100%	inactive
OC(CCN1CCCCC1)(c1ccccc1)C1CC2C=CC1C2 (stereo unspecified)		38.1%	75.2%	44.2%	35.8%	127%	107%	inactive
NC(=O)c1cnccn1		97.3%	94.9%	45.3%	105%	146%	118%	inactive
OC[C@H](Cc1ccccc1)Nc1nc(Oc2ccc3c(c2)CCC3)nc2c1ncn2Cc1ccc(-c2ccccc2)cc1	-0.578	33.7%	44.8%	27%	68.3%	408%	56.2%	inactive
COc1ccc(CCN2CCN(CCCc3ccccc3)CC2)cc1OC		28.6%	95.6%	30%	21.1%	340%	64.5%	inactive
CCOC(=O)N[C@@H]1CC[C@@H]2[C@@H](C1)C[C@H]1C(=O)O[C@H](C)[C@H]1[C@@H]2C=Cc1ccc(-c2cccc(F)c2)cn1	0.902	7.63%	45%	22%	5.21%	14.3%	20%	inactive
COc1ccc(COc2cc3oc(=O)c4cc(C(C)O)ccc4c3cc2OC)cc1 (stereo unspecified)	74.7	39.5%	77.1%	27.3%	46.1%	14.7%	33.4%	inactive
N=c1nc(N2CCCCC2)cc(N)n1O		6.29%	33.6%	7.66%	3.91%	450%	106%	inactive
Cc1ccc(NC(=O)c2cccc(C(C)(C)C#N)c2)cc1Nc1ccc2ncn(C)c(=O)c2c1	7.17	17.3%	39.9%	51%	16.2%	8.79%	14%	inactive
Cc1n[nH]c(C)c1Cc1sc2c(c1C(=O)N1C[C@H](O)CO1)c(=O)n(C)c(=O)n2CC(C)C	81.9	161%	107%	86.3%	145%	109%	96.6%	inactive
